Data from PubChem BioAssay (EPA / NIEHS).
Inconclusive results are not listed. Active and inactive are the calls of the source. Rule for the calls, unless noted: active = hit-call score of the fitted dose curve at least 0.9, where 1 is the maximum; inconclusive = response in the unintended direction; inactive = score below 0.9.

Assays:
[1] = molecular target: human RAR-related Orphan Receptor gamma (RORg), RORC (gene 6097) (UniProt P51449); assay: ATG_RORg_TRANS: Attagene TRANS-FACTORIAL HepG2 Assay for human RAR-related Orphan Receptor gamma (RORg) (AID 2283011)
Outline: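 Reporter transcripts from a transfected RORg-GAL4 chimera in HepG2 cells were quantified 24 h after dosing by RT-PCR, 6-FAM labelling, HpaI digestion and capillary electrophoresis; increases over DMSO baseline were fitted.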

[2] = molecular target: Retinoic acid receptor RXR-alpha (Homo sapiens) (UniProt P19793); assay: ATG_RXRa_TRANS: Attagene TRANS-FACTORIAL HepG2 Assay for human Retinoid X Receptor alpha (RXRa) (AID 2283012)
Outline: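 Transient transfection of human HepG2 with multiple GAL4-UAS reporter constructs; 24 h compound exposure; total RNA isolated, reverse-transcribed, PCR-amplified, 6-FAM labelled, HpaI-cut, resolved by capillary electrophoresis. Positive-direction fit versus DMSO.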

[3] = molecular target: human Vitamin D Receptor (VDR), VDR (gene 7421) (UniProt P11473); assay: ATG_VDR_TRANS: Attagene TRANS-FACTORIAL HepG2 Assay for human Vitamin D Receptor (VDR) (AID 2283022)
Outline: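 Transactivation by an exogenous VDR-Gal4 chimera in transiently transfected HepG2 cells was measured as reporter transcript level 24 hours after chemical treatment. RT-PCR products were analysed by capillary electrophoresis and fitted in the positive direction relative to DMSO.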

[4] = molecular target: human RAR-related Orphan Receptor beta (RORb), RORB (gene 6096) (UniProt Q92753); assay: ATG_RORb_TRANS: Attagene TRANS-FACTORIAL HepG2 Assay for human RAR-related Orphan Receptor beta (RORb) (AID 2283010)
Outline: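 Readout is reporter-gene mRNA induction, detected as fluorescence after RT-PCR and capillary electrophoresis, fitted for gain of signal against DMSO controls. Transiently transfected HepG2 liver cells carrying GAL4-UAS reporter constructs were treated for 24 hours.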

[5] = molecular target: human Thyroid Receptor alpha (THRa1), THRA (gene 7067) (UniProt P10827); assay: ATG_THRa1_TRANS: Attagene TRANS-FACTORIAL HepG2 Assay for human Thyroid Receptor alpha (THRa1) (AID 2283014)
Outline: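 Transcripts from GAL4-UAS-driven reporters, measured after 24 h compound exposure by RT-PCR plus capillary electrophoresis of 6-FAM-labeled fragments, were fitted for gain of signal relative to DMSO. Cells: transiently transfected HepG2 expressing NR-Gal4 chimeras.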

[6] = molecular target: human Retinoid X Receptor beta (RXRb), RXRB (gene 6257) (UniProt P28702); assay: ATG_RXRb_TRANS: Attagene TRANS-FACTORIAL HepG2 Assay for human Retinoid X Receptor beta (RXRb) (AID 2283013)
Outline: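 Transfect HepG2 with GAL4-UAS multi-reporter constructs (chimeric NR-Gal4, TRANS format); dose compound 24 h; isolate RNA, RT-PCR, FAM primer extension, HpaI digest; quantify by capillary electrophoresis; positive direction vs DMSO.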

[7] = read-out: E-selectin (Homo sapiens) (UniProt P16581); assay: BSK_3C_Eselectin: BioMAP Diversity Plus: 3C Assay for Eselectin Biomarker Activity (AID 2283015; active = hit-call score of the fitted dose curve at least 0.9, where 1 is the maximum; inactive = score below 0.9;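 note: cell surface E-selectin protein quantified by ELISA 24 h after dosing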); settings: primary human endothelial cells (HUVEC); actives raise or lower the signal
Outline: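 E-selectin ELISA readout, fitted bidirectionally relative to DMSO, taken 24 h post-dosing in HUVEC cultures of the 3C system. Overt cytotoxicity tracked with sulforhodamine B staining of parallel wells.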

[8] = read-out: Interleukin-1 alpha (IL1a), IL1A (gene 3552); assay: BSK_BE3C_IL1a: BioMAP Diversity Plus: BE3C Assay for Interleukin-1 alpha (IL1a) Biomarker Activity (AID 2283016; active = hit-call score of the fitted dose curve at least 0.9, where 1 is the maximum; inactive = score below 0.9); settings: primary human bronchial epithelial cells; actives raise or lower the signal
Outline: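 BE3C primary human bronchial epithelium; cpd 24 h; IL-1a by ELISA; bidirectional fit vs DMSO; parallel SRB (0.1% SRB, 10% TCA fix, 560 nm) for cytotoxicity.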

[9] = read-out: Monocyte Chemoattractant Protein-1 (MCP1), CCL2 (gene 6347); assay: BSK_3C_MCP1: BioMAP Diversity Plus: 3C Assay for Monocyte Chemoattractant Protein-1 (MCP1) Biomarker Activity (AID 2283017; active = hit-call score of the fitted dose curve at least 0.9, where 1 is the maximum; inactive = score below 0.9); settings: primary human endothelial cells (HUVEC); actives raise or lower the signal
Outline: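 MCP-1 was measured by ELISA 24 h after dosing in primary HUVEC 3C cultures and fitted in both directions relative to DMSO; cytotoxicity was checked by SRB total-protein staining in parallel wells.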

[10] = read-out: Monocyte Chemoattractant Protein-1 (MCP1), CCL2 (gene 6347); assay: BSK_4H_MCP1: BioMAP Diversity Plus: 4H Assay for Monocyte Chemoattractant Protein-1 (MCP1) Biomarker Activity (AID 2283018; active = hit-call score of the fitted dose curve at least 0.9, where 1 is the maximum; inactive = score below 0.9); settings: primary human endothelial cells (HUVEC); actives raise or lower the signal
Outline: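 ELISA read-out of MCP-1 from human vascular endothelial primary cells taken at 24 hours after compound exposure. Activity was fitted in both directions relative to DMSO, which served as negative control.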

[11] = read-out: Human Leukocyte Antigen - DR isotype (HLADR), HLA-DRA (gene 3122); assay: BSK_3C_HLADR: BioMAP Diversity Plus: 3C Assay for Human Leukocyte Antigen - DR isotype (HLADR) Biomarker Activity (AID 2283019; active = hit-call score of the fitted dose curve at least 0.9, where 1 is the maximum; inactive = score below 0.9;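 note: ELISA of cell-surface HLA-DR on HUVEC 24 h after dosing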); settings: primary human endothelial cells (HUVEC); actives raise or lower the signal
Outline: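 Bidirectional fitting against DMSO was applied to the HLA-DR ELISA signal from human umbilical vein endothelial cells, 24 h post-dose. Cytotoxicity came from parallel SRB total-protein staining; 3C proliferation was counted by SRB at 48 h.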

[12] = read-out: Interleukin-8 (IL8), CXCL8 (gene 3576); assay: BSK_3C_IL8: BioMAP Diversity Plus: 3C Assay for Interleukin-8 (IL8) Biomarker Activity (AID 2283020; active = hit-call score of the fitted dose curve at least 0.9, where 1 is the maximum; inactive = score below 0.9); settings: primary human endothelial cells (HUVEC); actives raise or lower the signal
Outline: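 ELISA read-out of IL-8 from human umbilical vein endothelium, measured 24 h after chemical dosing. Activity is expressed relative to DMSO negative control, with both increases and decreases fitted.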

[13] = BSK_3C_SRB: Viability Assessment in the BioMAP Diversity Plus: 3C Assay (AID 2283023; active = hit-call score of the fitted dose curve at least 0.9, where 1 is the maximum; inactive = score below 0.9;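 note: fitted both ways against DMSO so a hit may be signal rise or drop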); settings: primary human endothelial cells (HUVEC)
Outline: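 Cytotoxicity readout in parallel HUVEC 3C cultures: after 24 h compound exposure, cells fixed with 10% TCA, stained with 0.1% SRB and read at 560 nm. Gain or loss relative to DMSO fitted.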

[14] = read-out: Pselectin, SELP (gene 6403); assay: BSK_4H_Pselectin: BioMAP Diversity Plus: 4H Assay for Pselectin Biomarker Activity (AID 2283026; active = hit-call score of the fitted dose curve at least 0.9, where 1 is the maximum; inactive = score below 0.9); settings: primary human endothelial cells (HUVEC); actives raise or lower the signal
Outline: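 ELISA read-out of P-selectin on human umbilical vein endothelium after 24 h of dosing. Values derive from bidirectional fitting relative to DMSO. Parallel SRB protein staining flagged overt cytotoxicity.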

[15] = BSK_BE3C_SRB: Viability Assessment in the BioMAP Diversity Plus: BE3C Assay (AID 2283028; active = hit-call score of the fitted dose curve at least 0.9, where 1 is the maximum; inactive = score below 0.9); settings: primary human bronchial epithelial cells
Outline: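 Cytotoxicity read-out: SRB (0.1%) staining of TCA-fixed (10%) human lung bronchial epithelial cells, absorbance 560 nm, 24 h post-dosing. Curves fitted both directions relative to DMSO.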

[16] = read-out: Thrombomodulin, THBD (gene 7056); assay: BSK_3C_Thrombomodulin: BioMAP Diversity Plus: 3C Assay for Thrombomodulin Biomarker Activity (AID 2283029; active = hit-call score of the fitted dose curve at least 0.9, where 1 is the maximum; inactive = score below 0.9); settings: primary human endothelial cells (HUVEC); actives raise or lower the signal
Outline: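 Read-out is ELISA of thrombomodulin on human umbilical vein endothelium 24 h after chemical dosing. Gain or loss of signal is scored relative to DMSO. Overt cytotoxicity is checked in parallel cultures by sulforhodamine B staining.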

[17] = read-out: Urokinase-type plasminogen activator receptor (uPAR), PLAUR (gene 5329); assay: BSK_4H_uPAR: BioMAP Diversity Plus: 4H Assay for Urokinase-type plasminogen activator receptor (uPAR) Biomarker Activity (AID 2283030; active = hit-call score of the fitted dose curve at least 0.9, where 1 is the maximum; inactive = score below 0.9); settings: primary human endothelial cells (HUVEC); actives raise or lower the signal
Outline: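 uPAR level read by ELISA on HUVEC cultures (BioMAP 4H) 24 h post-dosing, analyzed for gain or loss relative to DMSO. Parallel SRB staining assessed overt cytotoxicity.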

[18] = read-out: Monokine induced gamma interferon (MIG), CXCL9 (gene 4283); assay: BSK_3C_MIG: BioMAP Diversity Plus: 3C Assay for Monokine induced gamma interferon (MIG) Biomarker Activity (AID 2283021; active = hit-call score of the fitted dose curve at least 0.9, where 1 is the maximum; inactive = score below 0.9); settings: primary human endothelial cells (HUVEC); actives raise or lower the signal
Outline: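 Read-out is ELISA detection of MIG on human umbilical vein endothelial cells, taken 24 h after dosing. Gain or loss of signal was scored relative to DMSO controls using bidirectional curve fitting.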

Sequence of human Retinoid X Receptor beta (RXRb), RXRB (gene 6257) (P28702 whole entry, looked up, the tested form may be a part): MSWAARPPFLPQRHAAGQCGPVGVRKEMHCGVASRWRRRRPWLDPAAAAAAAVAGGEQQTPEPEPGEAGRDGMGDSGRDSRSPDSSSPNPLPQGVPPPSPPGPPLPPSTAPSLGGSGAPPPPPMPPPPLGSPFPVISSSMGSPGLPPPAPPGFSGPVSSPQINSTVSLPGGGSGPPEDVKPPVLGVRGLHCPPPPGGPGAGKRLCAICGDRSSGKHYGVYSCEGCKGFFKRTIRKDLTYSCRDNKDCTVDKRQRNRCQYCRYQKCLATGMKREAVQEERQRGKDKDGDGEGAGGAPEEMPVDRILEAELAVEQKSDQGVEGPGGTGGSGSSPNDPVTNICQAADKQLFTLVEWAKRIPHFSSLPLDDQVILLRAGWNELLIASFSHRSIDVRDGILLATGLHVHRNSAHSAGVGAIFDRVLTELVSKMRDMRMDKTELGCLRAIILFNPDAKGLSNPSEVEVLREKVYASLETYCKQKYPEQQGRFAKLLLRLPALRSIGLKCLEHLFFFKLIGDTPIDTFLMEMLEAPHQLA
Sequence of Retinoic acid receptor RXR-alpha (Homo sapiens) (P19793 whole entry, looked up, the tested form may be a part): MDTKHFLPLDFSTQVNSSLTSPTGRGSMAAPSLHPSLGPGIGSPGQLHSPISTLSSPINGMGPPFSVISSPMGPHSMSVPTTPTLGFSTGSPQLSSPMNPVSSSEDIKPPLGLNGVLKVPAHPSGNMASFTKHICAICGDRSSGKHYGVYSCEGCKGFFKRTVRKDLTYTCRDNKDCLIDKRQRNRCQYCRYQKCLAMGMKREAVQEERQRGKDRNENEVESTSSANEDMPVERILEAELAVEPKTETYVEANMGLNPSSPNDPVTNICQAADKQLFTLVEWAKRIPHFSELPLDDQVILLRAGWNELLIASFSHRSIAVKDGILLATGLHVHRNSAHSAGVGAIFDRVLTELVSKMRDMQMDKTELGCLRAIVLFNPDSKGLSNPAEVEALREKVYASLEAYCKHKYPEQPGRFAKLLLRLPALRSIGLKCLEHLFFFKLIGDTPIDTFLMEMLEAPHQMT
Sequence of human Vitamin D Receptor (VDR), VDR (gene 7421) (P11473 whole entry, looked up, the tested form may be a part): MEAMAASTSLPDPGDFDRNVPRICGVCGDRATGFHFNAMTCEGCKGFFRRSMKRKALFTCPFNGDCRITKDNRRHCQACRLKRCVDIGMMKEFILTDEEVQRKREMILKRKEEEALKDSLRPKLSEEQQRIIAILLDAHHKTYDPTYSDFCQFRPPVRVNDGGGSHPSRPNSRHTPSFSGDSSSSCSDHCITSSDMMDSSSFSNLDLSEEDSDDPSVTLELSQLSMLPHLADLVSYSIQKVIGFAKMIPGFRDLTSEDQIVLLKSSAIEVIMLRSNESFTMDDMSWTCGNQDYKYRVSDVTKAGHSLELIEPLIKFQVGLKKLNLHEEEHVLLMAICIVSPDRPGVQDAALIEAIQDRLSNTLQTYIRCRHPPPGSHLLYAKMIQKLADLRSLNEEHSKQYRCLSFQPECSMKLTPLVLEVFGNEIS
Sequence of human Thyroid Receptor alpha (THRa1), THRA (gene 7067) (P10827 whole entry, looked up, the tested form may be a part): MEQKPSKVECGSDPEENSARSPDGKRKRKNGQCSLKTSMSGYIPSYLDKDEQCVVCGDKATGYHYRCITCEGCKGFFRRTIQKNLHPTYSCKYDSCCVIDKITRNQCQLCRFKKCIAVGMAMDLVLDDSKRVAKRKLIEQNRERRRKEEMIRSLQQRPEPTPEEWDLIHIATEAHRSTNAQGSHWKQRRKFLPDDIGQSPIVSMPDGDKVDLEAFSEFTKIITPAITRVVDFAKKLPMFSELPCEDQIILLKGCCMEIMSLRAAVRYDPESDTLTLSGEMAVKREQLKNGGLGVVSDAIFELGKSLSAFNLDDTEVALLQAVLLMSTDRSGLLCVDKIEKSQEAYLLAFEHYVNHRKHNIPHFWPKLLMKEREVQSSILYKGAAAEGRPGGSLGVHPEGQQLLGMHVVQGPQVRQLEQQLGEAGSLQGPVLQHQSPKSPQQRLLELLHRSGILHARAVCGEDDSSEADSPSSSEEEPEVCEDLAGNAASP
Sequence of human RAR-related Orphan Receptor gamma (RORg), RORC (gene 6097) (P51449 whole entry, looked up, the tested form may be a part): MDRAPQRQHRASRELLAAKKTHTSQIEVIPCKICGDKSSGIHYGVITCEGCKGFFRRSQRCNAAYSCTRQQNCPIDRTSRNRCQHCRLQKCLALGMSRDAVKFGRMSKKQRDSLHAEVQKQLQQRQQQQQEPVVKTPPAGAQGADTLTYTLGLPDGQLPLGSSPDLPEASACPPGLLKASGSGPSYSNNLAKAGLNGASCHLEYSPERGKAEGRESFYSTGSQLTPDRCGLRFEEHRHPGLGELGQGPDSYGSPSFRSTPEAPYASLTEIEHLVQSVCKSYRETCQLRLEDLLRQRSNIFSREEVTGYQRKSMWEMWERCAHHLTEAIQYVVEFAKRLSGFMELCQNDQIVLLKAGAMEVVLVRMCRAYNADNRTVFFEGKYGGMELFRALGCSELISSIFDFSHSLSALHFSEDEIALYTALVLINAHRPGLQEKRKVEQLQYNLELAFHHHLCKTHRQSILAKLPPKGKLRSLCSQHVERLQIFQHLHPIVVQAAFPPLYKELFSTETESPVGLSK
Sequence of human RAR-related Orphan Receptor beta (RORb), RORB (gene 6096) (Q92753 whole entry, looked up, the tested form may be a part): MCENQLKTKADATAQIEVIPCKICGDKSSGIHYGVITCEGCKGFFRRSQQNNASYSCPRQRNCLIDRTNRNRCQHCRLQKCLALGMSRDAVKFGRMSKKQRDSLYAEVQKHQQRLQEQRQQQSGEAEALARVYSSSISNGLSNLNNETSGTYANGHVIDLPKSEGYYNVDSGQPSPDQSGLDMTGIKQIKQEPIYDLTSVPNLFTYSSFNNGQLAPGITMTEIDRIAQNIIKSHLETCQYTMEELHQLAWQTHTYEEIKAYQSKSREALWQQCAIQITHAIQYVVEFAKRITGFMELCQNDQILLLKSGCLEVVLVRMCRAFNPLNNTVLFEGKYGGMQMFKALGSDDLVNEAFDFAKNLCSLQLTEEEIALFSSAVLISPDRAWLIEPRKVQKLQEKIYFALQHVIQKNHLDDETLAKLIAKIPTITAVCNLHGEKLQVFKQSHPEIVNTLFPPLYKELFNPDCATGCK
Sequence of E-selectin (Homo sapiens) (P16581 whole entry, looked up): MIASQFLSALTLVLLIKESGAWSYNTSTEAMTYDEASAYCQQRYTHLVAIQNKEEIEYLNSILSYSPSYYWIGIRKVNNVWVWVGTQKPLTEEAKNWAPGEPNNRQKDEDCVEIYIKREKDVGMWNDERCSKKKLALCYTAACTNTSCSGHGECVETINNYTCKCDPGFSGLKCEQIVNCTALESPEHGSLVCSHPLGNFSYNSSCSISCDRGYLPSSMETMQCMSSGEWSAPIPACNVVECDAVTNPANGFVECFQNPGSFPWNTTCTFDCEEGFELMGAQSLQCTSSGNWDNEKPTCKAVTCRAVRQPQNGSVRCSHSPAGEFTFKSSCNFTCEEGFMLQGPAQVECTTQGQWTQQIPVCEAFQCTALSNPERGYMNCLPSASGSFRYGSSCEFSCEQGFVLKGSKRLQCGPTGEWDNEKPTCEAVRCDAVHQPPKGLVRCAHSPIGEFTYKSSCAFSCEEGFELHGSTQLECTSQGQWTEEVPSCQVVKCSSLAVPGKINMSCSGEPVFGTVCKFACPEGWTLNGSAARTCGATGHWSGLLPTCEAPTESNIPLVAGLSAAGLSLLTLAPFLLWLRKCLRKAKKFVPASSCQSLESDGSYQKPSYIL

Compound: O=C1OCc2ccccc21
- outcome [1]: inactive
- outcome [2]: inactive
- outcome [3]: inactive

Compound: CC(C)COC(=O)c1ccccc1
- outcome [4]: inactive
- outcome [5]: inactive
- outcome [3]: inactive

Compound: Brc1cc(Br)cc(Br)c1
- outcome [1]: inactive
- outcome [2]: inactive
- AC50 [6]: 59.7 µM (active)
- outcome [5]: inactive
- outcome [3]: inactive

Compound: CCCCCCCCCCCCCCCCCC(=O)OCCCCCCCCCCCCCC(C)C
- outcome [1]: inactive
- outcome [2]: inactive
- outcome [6]: inactive
- outcome [5]: inactive
- outcome [3]: inactive

Compound: CC(=N[Si](C)(C)C)O[Si](C)(C)C
- outcome [4]: inactive
- outcome [5]: inactive
- outcome [3]: inactive

Compound: CC(C)COC(=O)c1ccccc1O
- outcome [1]: inactive
- outcome [2]: inactive
- outcome [6]: inactive
- outcome [5]: inactive
- outcome [3]: inactive

Compound: C=CCOCC(O)CO (stereo not drawn)
- outcome [1]: inactive
- outcome [2]: inactive

Compound: CN(C)CCC=C1c2ccccc2CCc2ccccc21
- outcome [1]: inactive
- outcome [2]: inactive
- outcome [5]: inactive
- outcome [3]: inactive

Compound: O=C1Cc2ccccc2C1
- outcome [1]: inactive
- outcome [2]: inactive
- outcome [6]: inactive

Compound: NC(=O)c1cccnc1
- outcome [1]: inactive
- outcome [2]: inactive
- outcome [5]: inactive
- outcome [3]: inactive

Compound: CCOC(=O)CC(C)C
- outcome [1]: inactive
- outcome [2]: inactive
- outcome [5]: inactive
- outcome [3]: inactive

Compound: CC(C)(C)c1cc(CCC(=O)OCCSCCOC(=O)CCc2cc(C(C)(C)C)c(O)c(C(C)(C)C)c2)cc(C(C)(C)C)c1O
- outcome [1]: inactive
- outcome [2]: inactive
- AC50 [6]: 33.9 µM (active)
- outcome [5]: inactive

Compound: CCCc1ccc(O)cc1
- outcome [1]: inactive
- outcome [2]: inactive
- outcome [6]: inactive

Compound: CCCO[Si](OCCC)(OCCC)OCCC
- outcome [1]: inactive
- outcome [2]: inactive
- outcome [6]: inactive
- outcome [7]: inactive
- outcome [8]: inactive
- outcome [9]: inactive
- outcome [10]: inactive
- outcome [11]: inactive
- outcome [12]: inactive
- outcome [3]: inactive
- outcome [13]: inactive
- outcome [14]: inactive
- outcome [15]: inactive
- outcome [16]: inactive
- outcome [17]: inactive

Compound: CC=CC(=O)C1=C(C)C=CCC1(C)C
- outcome [18]: inactive

Compound: COc1cc(OC)c2ccc(=O)oc2c1
- outcome [2]: inactive
- outcome [6]: inactive
- outcome [5]: inactive

Compound: CCCCOCCOCCOCCO
- outcome [2]: inactive
- outcome [6]: inactive
- outcome [5]: inactive

Compound: CCCCOCCOC(=O)c1ccccc1C(=O)OCCOCCCC
- outcome [2]: inactive
- outcome [6]: inactive
- outcome [5]: inactive
- outcome [3]: inactive

Compound: COC(=O)C(C)Oc1ccc(Oc2ncc(C(F)(F)F)cc2Cl)cc1 (stereo not drawn)
- outcome [2]: inactive
- outcome [6]: inactive
- outcome [5]: inactive
- outcome [3]: inactive
